These results are taken from PubChem BioAssay AID1035472 (Broad Institute, 2014).

The source made the active and inactive calls. How the calls were made is not given here.

This test can be described thus: HepG2 cell cytotoxicity, dose response, cytotoxicity control, dry powder samples (AID 1035472). Particulars: HepG2 viability, ATP luminescence (CellTiter-Glo), 72 h; series mostly up to 100 µM. (In ATP-based viability assays light output follows the ATP content of the culture.)

Turning to `Cn1c(NC(=O)c2ccccc2)nc2c3cnccc3ccc21`, the compound was classed as inactive.
